Reference: article PMC4336329 (PLoS ONE, 2015)
About 2,200 (0.71%) of roughly 310,000 compounds showed an effect of 50% or more. Effects have a minus sign here. What follows is part of a selection rich in strong results, with near analogues and random picks from the rest.

What follows are molecules tested against human ether-à-go-go-related gene (hERG) potassium channel (human, UniProt Q12809) (assay: primary screen, population patch clamp on CHO cells stably expressing hERG; higher = less effect of the substance).
human ether-à-go-go-related gene (hERG) potassium channel, sequence (Q12809 whole entry, looked up): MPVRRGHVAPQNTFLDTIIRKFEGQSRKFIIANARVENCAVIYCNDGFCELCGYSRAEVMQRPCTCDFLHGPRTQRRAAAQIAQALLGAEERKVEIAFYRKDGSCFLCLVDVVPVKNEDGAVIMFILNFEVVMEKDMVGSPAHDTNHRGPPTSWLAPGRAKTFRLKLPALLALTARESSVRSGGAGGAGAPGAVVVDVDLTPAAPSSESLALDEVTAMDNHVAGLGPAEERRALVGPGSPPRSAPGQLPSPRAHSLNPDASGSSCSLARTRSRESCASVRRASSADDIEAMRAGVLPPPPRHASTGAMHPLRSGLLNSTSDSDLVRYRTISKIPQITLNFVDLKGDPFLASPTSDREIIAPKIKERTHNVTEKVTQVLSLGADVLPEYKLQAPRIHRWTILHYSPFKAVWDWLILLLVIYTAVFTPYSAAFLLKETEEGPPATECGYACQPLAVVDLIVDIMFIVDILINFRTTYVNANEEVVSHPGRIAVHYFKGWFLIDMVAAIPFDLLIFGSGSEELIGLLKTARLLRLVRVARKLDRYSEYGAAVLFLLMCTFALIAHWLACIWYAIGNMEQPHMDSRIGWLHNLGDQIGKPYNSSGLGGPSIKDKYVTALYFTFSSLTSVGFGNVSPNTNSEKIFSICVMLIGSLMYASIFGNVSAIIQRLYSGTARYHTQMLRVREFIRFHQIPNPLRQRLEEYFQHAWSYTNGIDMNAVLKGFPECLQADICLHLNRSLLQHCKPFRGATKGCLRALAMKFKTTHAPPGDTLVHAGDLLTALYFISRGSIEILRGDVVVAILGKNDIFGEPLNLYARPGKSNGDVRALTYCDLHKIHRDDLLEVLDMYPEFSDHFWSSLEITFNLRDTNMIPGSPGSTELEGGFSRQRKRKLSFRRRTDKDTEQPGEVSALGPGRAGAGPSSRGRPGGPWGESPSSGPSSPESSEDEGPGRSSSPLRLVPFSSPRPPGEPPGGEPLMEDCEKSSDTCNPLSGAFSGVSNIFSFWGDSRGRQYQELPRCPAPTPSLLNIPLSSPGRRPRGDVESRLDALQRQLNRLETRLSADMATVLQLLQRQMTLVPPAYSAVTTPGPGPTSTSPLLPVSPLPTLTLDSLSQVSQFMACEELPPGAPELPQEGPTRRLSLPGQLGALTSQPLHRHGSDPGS
In the case of `Cc1nc2ccccc2c(=O)n1NC(=O)/C=C/c1ccccc1`, the “hERG current change (%, negative = inhibition) at 1uM” value is reported as -0.535%. In the case of `CN(c1ncnc(N)c1[N+](=O)[O-])C1CCCCC1`, the “hERG current change (%, negative = inhibition) at 1uM” value is reported as 12.5%. For `CCOc1ccc(Nc2nc(Cc3nnc(SCC(=O)NC4CCCCC4)n3C)cs2)cc1`, the “hERG current change (%, negative = inhibition) at 1uM” value was -7.35%. `CCC(C)(C(=O)NC1CCCCC1)N(CC1CCCO1)C(=O)c1ccccn1` (stereo not drawn) was tested, and the “hERG current change (%, negative = inhibition) at 1uM” value was -80.8%. In the case of `CCn1c(/C=C/N(C(C)=O)c2ccccc2)[n+](CCCS(=O)(=O)[O-])c2cc(Cl)c(Cl)cc21`, the “hERG current change (%, negative = inhibition) at 1uM” value is reported as 10.6%. With `O=S(=O)(Nc1nc2ccccc2nc1Cl)c1ccc2c(c1)OCCO2` the “hERG current change (%, negative = inhibition) at 1uM” value was 8.99%. In the case of `COCCOc1ccc(C(F)(F)F)cc1NC(=O)c1ccc(C(F)(F)F)cc1`, the “hERG current change (%, negative = inhibition) at 1uM” value is reported as 4.7%. `CCc1ccc2oc(C(=O)N3CCN(c4ccccc4OC)CC3)cc(=O)c2c1` was tested, and the “hERG current change (%, negative = inhibition) at 1uM” value was -57.4%. With `CC(C)Sc1nnc(-c2ccc(S(=O)(=O)N3CCOCC3)cc2)n1C` the “hERG current change (%, negative = inhibition) at 1uM” value was 7.81%. For `CC(OC(=O)c1cccc(-n2cnnn2)c1)c1nc2ccccc2c(=O)[nH]1` (stereo not drawn), the “hERG current change (%, negative = inhibition) at 1uM” value was 7.2%. `CCOC(=O)c1c(NCc2ccccc2)n[nH]c1C` was tested, and the “hERG current change (%, negative = inhibition) at 1uM” value was 4.96%. With `Cc1ccc(CNC(=O)[C@H](C)NC(=O)C2CCN(C(=O)[C@@H](N)CC(C)C)CC2)cc1` the “hERG current change (%, negative = inhibition) at 1uM” value was 6.77%. `COc1cccc(OC)c1C(=O)Nc1nc2ccc([N+](=O)[O-])cc2s1` was tested, and the “hERG current change (%, negative = inhibition) at 1uM” value was 16.1%. For `CC(c1ccccc1)C1CC(=O)N(CC(=O)O)C1=O` (stereo not drawn), the “hERG current change (%, negative = inhibition) at 1uM” value was 16.2%. With `Cc1ccc(-n2ncc3c2CCCC3NC(=O)c2ccoc2)cc1C` (stereo not drawn) the “hERG current change (%, negative = inhibition) at 1uM” value was -78.5%. In the case of `CC(CCc1ccccc1)N(C)CC(O)c1cccc([N+](=O)[O-])c1.Cl` (stereo not drawn), the “hERG current change (%, negative = inhibition) at 1uM” value is reported as -56.8%. In the case of `Cc1occc1C(=O)N/N=C/c1ccc(N(C)C)cc1`, the “hERG current change (%, negative = inhibition) at 1uM” value is reported as 15.7%. For `CN1CCN(CCc2nc3cc(NC(=O)COc4ccccc4)ccc3n2C)CC1`, the “hERG current change (%, negative = inhibition) at 1uM” value was -13.2%. `COC(=O)c1oc2ccccc2c1NC(=O)c1ccccc1O` was tested, and the “hERG current change (%, negative = inhibition) at 1uM” value was 16.2%. In the case of `O=C(/C=C/c1ccccc1)N(c1ccccn1)C1CCCCC1`, the “hERG current change (%, negative = inhibition) at 1uM” value is reported as 3.14%. With `CCCN(CCC)CCCNC(=O)C1CCN(S(=O)(=O)c2cccc3nsnc23)CC1` the “hERG current change (%, negative = inhibition) at 1uM” value was 12.5%. In the case of `CCN(CC)C(=O)C1CCN(S(=O)(=O)c2ccc3oc4ccccc4c3c2)CC1`, the “hERG current change (%, negative = inhibition) at 1uM” value is reported as 16.7%. For `COc1ccc(C(=O)c2c3ccc([N+](=O)[O-])cc3[n+]([O-])n2CCC[NH3+])cc1.[Cl-]`, the “hERG current change (%, negative = inhibition) at 1uM” value was -13.5%. For `O=C1CCCCCCC1Sc1ccccc1[N+](=O)[O-]` (stereo not drawn), the “hERG current change (%, negative = inhibition) at 1uM” value was 3.82%. For `COc1ccc(F)cc1C(=O)C1CCCN(C(=O)C2=C(C)OCCO2)C1` (stereo not drawn), the “hERG current change (%, negative = inhibition) at 1uM” value was 14.5%. In the case of `CCN(CC)c1ccc(/C=C2\C(=O)NC(=S)N(C)C2=O)o1`, the “hERG current change (%, negative = inhibition) at 1uM” value is reported as 7.14%. `OC(COc1ccccc1)CN1CCN(C(c2ccccc2)c2ccccc2)CC1` (stereo not drawn) was tested, and the “hERG current change (%, negative = inhibition) at 1uM” value was -24.1%. With `COc1cc(/C=N/NC(=O)c2ccc(N(C)S(=O)(=O)c3ccccc3)cc2)cc(OC)c1OC` the “hERG current change (%, negative = inhibition) at 1uM” value was 10.6%. `COc1ccc(N/C=C/C(=O)c2ccccc2)cc1` was tested, and the “hERG current change (%, negative = inhibition) at 1uM” value was 11%. `CCn1c(=O)c(C(=O)NCCc2ccc(OC)c(OC)c2)c(O)c2ccccc21` was tested, and the “hERG current change (%, negative = inhibition) at 1uM” value was 8.62%. With `COc1ccc(N2C(=O)CC(N3CCN(C4CCc5ccccc5C4)CC3)C2=O)cc1` (stereo not drawn) the “hERG current change (%, negative = inhibition) at 1uM” value was -37.7%. `O=C(/C=C/Nc1ccc(F)cc1F)c1cccs1` was tested, and the “hERG current change (%, negative = inhibition) at 1uM” value was 18.4%. With `CCOc1cc(C2c3c(n[nH]c3C)C(=O)N2c2ccc(Br)cc2)ccc1O` (stereo not drawn) the “hERG current change (%, negative = inhibition) at 1uM” value was 10.8%. With `O=C(Nc1ccncc1)c1ccc(F)cc1` the “hERG current change (%, negative = inhibition) at 1uM” value was 7.66%. For `Cc1cc(C)c[n+](CC(=O)c2ccc(C)c([N+](=O)[O-])c2)c1.[Br-]`, the “hERG current change (%, negative = inhibition) at 1uM” value was 4.61%. In the case of `C[n+]1c2n(c3ccccc31)N=C(c1ccc(-c3ccccc3)cc1)CS2.[Br-]`, the “hERG current change (%, negative = inhibition) at 1uM” value is reported as -39%. `Cc1nc2ccccn2c1C(=O)N=Nc1c(O)[nH]c2ccccc12` was tested, and the “hERG current change (%, negative = inhibition) at 1uM” value was 13.2%. In the case of `Cc1ccc(C(=O)N/C(=C\c2ccc(F)cc2)C(=O)NCCN2CCOCC2)cc1`, the “hERG current change (%, negative = inhibition) at 1uM” value is reported as -79.1%. With `Brc1cccc(CNc2nc3ccccc3n2CCN2CCCCC2)c1` the “hERG current change (%, negative = inhibition) at 1uM” value was -0.507%. With `CCc1ccc(CN2CCC(n3nccc3NC(=O)c3cccc(F)c3)CC2)cc1` the “hERG current change (%, negative = inhibition) at 1uM” value was -78.3%. `Cc1cc(C)cc(NC(=O)Cn2nnc(C(=O)NCc3ccccc3Cl)c2N)c1` was tested, and the “hERG current change (%, negative = inhibition) at 1uM” value was 13.6%. For `CCOC(=O)C1(CC2CCCCO2)CCN(Cc2cc(F)ccc2-n2cccn2)CC1` (stereo not drawn), the “hERG current change (%, negative = inhibition) at 1uM” value was -14.9%. In the case of `Cc1ccc2c(c1)c1c(c(=O)n(-c3ccccc3C)c(=O)n1CC(=O)NCC1CCCO1)n2C` (stereo not drawn), the “hERG current change (%, negative = inhibition) at 1uM” value is reported as 0.188%. `O=C(NC1CCN(CC(=O)N(c2ccccc2)c2ccccc2)CC1)c1ccc([N+](=O)[O-])cc1` was tested, and the “hERG current change (%, negative = inhibition) at 1uM” value was -78.6%. `Cl.O=C1C2C3C=CC(C4CC34)C2C(=O)N1CCCCN1CCN(c2ccc(F)cc2)CC1` (stereo not drawn) was tested, and the “hERG current change (%, negative = inhibition) at 1uM” value was -69.2%.
